Counter-ions that a name gives are not always drawn.
Each compound was assayed on NCI-H1688 (assay: inhibition of cell viability relative to untreated control (fraction); higher = stronger growth inhibition, active = 0.5 or more). Conditions: 30 µM; 24 h.
Method in brief: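 Inhibition of cell viability appears as a fraction, based on viability relative to untreated cells. The assay used NCI-H1688 small cell lung cancer cells seeded in 96-well plates at 3 × 10^3 cells/well, treated one day later with a natural compound library (TargetMol) at 30 µM for 24 h at 37°C and 5% CO2. Absorbance at 450 nm with Cell Counting Kit-8 was recorded in triplicate.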

Row | Compound | inhibition of cell viability
1 | C[C@@H]1O[C@@H](O[C@H]2[C@H](O[C@H]3CC[C@@]4(C)[C@@H](CC[C@]5(C)[C@@H]4CC=C4[C@@H]6CC(C)(C)CC[C@]6(C(=O)O[C@@H]6O[C@H](CO[C@@H]7O[C@H](CO)[C@@H](O)[C@H](O)[C@H]7O)[C@@H](O)[C@H](O)[C@H]6O)CC[C@]45C)[C@]3(C)CO)OC[C@H](O)[C@@H]2O)[C@H](O)[C@H](O[C@@H]2O[C@H](CO)[C@@H](O[C@@H]3O[C@H](CO)[C@@H](O)[C@H](O)[C@H]3O)[C@H](O)[C@H]2O)[C@H]1O [Macranthoidin B] | 0.21 (inactive)
2 | C=C1C(=O)[C@]23[C@H](CC[C@@H]1[C@@H]2O)[C@]12CO[C@@]3(O)[C@H](O)[C@H]1C(C)(C)CC[C@@H]2O [Rubescensin A] | 0.984 (active)
3 | COc1cc2ccc(=O)oc2cc1O [Scopoletin] | -0.00563 (inactive)
4 | CCc1c2c(nc3ccc(OC(=O)N4CCC(N5CCCCC5)CC4)cc13)-c1cc3c(c(=O)n1C2)COC(=O)[C@]3(O)CC [Irinotecan] | 0.684 (active)
5 | CC[C@]1(O)C[C@@H]2CN(CCc3c([nH]c4ccccc34)[C@@](C(=O)OC)(c3cc4c(cc3OC)N(C)[C@H]3[C@@](O)(C(=O)OC)[C@H](OC(C)=O)[C@]5(CC)C=CCN6CC[C@]43[C@@H]65)C2)C1 [Vinblastine sulfate] | 0.764 (active)
6 | CC(C)=CCC[C@](C)(O)[C@H]1CC[C@]2(C)[C@@H]1[C@H](O)C[C@@H]1[C@@]3(C)CC[C@H](O)C(C)(C)[C@@H]3CC[C@]12C [(20S)-Protopanaxadiol] | -0.0275 (inactive)
7 | O=C1CCC[C@@H]2[C@H]3CCC[N+]4([O-])CCC[C@@H](CN12)[C@@H]34 (some centres not stated) [Oxymatrine] | 0.0776 (inactive)
8 | C[C@@H]1O[C@@H](O[C@H]2[C@H](O[C@H]3CC[C@@]4(C)[C@@H](CC[C@]5(C)[C@@H]4CC=C4[C@@H]6CC(C)(C)CC[C@]6(C(=O)O[C@@H]6O[C@H](CO[C@@H]7O[C@H](CO)[C@@H](O[C@@H]8O[C@@H](C)[C@H](O)[C@@H](O)[C@H]8O)[C@H](O)[C@H]7O)[C@@H](O)[C@H](O)[C@H]6O)CC[C@]45C)[C@]3(C)CO)OC[C@H](O)[C@@H]2O)[C@H](O)[C@H](O)[C@H]1O [Hederacoside C] | 0.239 (inactive)
9 | CC(=O)N[C@H]1[C@H]([C@H](O)[C@H](O)CO)OC(O)(C(=O)O)C[C@@H]1O (some centres not stated) [N-Acetylneuraminic acid] | -0.0072 (inactive)
10 | CC(=O)OCC(=O)[C@@]1(O)CC[C@H]2[C@@H]3CCC4=CC(=O)C=C[C@]4(C)[C@@]3(Cl)[C@@H](Cl)C[C@@]21C [Dichlorisone Acetate] | -0.129 (inactive)
11 | C=CCc1ccc(O)c(OC)c1 [Eugenol] | -0.184 (inactive)
12 | O=c1c(O)c(-c2ccc(O)c(O)c2)oc2cc(O)ccc12 [Fisetin] | 0.0255 (inactive)
13 | CC(C)(CO)[C@@H](O)C(=O)NCCCO [Dexpanthenol] | -0.126 (inactive)
14 | COc1cc([C@@H]2c3cc4c(cc3[C@@H](O[C@@H]3O[C@@H]5CO[C@@H](C)O[C@H]5[C@H](O)[C@H]3O)[C@H]3COC(=O)[C@H]23)OCO4)cc(OC)c1O [Etoposide] | 0.664 (active)
15 | C=CCS[S+]([O-])CC=C (configuration not stated) [Allicin] | -0.267 (inactive)
16 | Cc1c(C)c2c(c(C)c1O)CC[C@@](C)(CCC[C@H](C)CCC[C@H](C)CCCC(C)C)O2 [Vitamin E] | -0.243 (inactive)
17 | COC(=O)C1=CO[C@@H](O[C@@H]2O[C@H](CO)[C@@H](O)[C@H](O)[C@H]2O)[C@@H]2[C@@H](C)[C@@H](O)C[C@H]12 [Loganin] | 0.0696 (inactive)
18 | CCCCCCCCCCCCCCCCCCCCCCO [Behenic alcohol] | -0.0686 (inactive)
19 | C[C@H](O)[C@H]1CC[C@H]2[C@@H]3CC[C@@H]4C[C@H](O)CC[C@]4(C)[C@H]3CC[C@]12C [5Beta-Pregnane-3Alpha,20alpha-Diol] | -0.113 (inactive)

Row | Compound | inhibition of cell viability
20 | Nc1nc(=O)c2c([nH]1)NCC(CNc1ccc(C(=O)N[C@@H](CCC(=O)O)C(=O)O)cc1)N2C=O (some centres not stated) [Calcium folinate] | 0.028 (inactive)
21 | COC(=O)C1=CC[C@@]23CC[C@@H]([C@@](C)(/C=C/C=C(\C)C(=O)O)OC2=O)[C@@]3(OC(C)=O)CC1 [Pseudolaric Acid B] | 0.813 (active)
22 | C[C@H]1[C@H](C)CC[C@]2(C(=O)O)CC[C@]3(C)C(=CC[C@@H]4[C@@]5(C)C[C@@H](O)[C@H](O)[C@@](C)(CO)[C@@H]5CC[C@]43C)[C@H]12 [Asiatic acid] | 0.00351 (inactive)
23 | O=c1[nH]cnc2c1ncn2[C@H]1C[C@H](O)[C@@H](CO)O1 [2'-Deoxyinosine] | -0.00407 (inactive)
24 | COc1ccc(-c2cc(=O)c3c(O)c(OC)c(O[C@@H]4O[C@H](CO[C@@H]5O[C@@H](C)[C@H](O)[C@@H](O)[C@H]5O)[C@@H](O)[C@H](O)[C@H]4O)cc3o2)cc1 [Pectolinarin] | 0.194 (inactive)
25 | C[C@H]1[C@H](C)CC[C@]2(C(=O)O)CC[C@]3(C)C(=CC[C@@H]4[C@@]5(C)C[C@@H](O)[C@H](O)[C@@](C)(CO)[C@@H]5[C@H](O)C[C@]43C)[C@H]12 [Madecassic acid] | -0.00715 (inactive)
26 | OC[C@H]1O[C@H](O[C@H]2O[C@H](CO)[C@@H](O)[C@H](O)[C@H]2O)[C@H](O)[C@@H](O)[C@@H]1O [D-(+)-Trehalose dihydrate] | 0.249 (inactive)
27 | CC1(C)C2CCC1(C)C(O)C2 (configuration not stated) [Borneol] | 0.16 (inactive)
28 | COc1cc(/C=C/C(=O)O)ccc1O [Ferulic Acid] | 0.0447 (inactive)
29 | CCCCCC=CCC=CCCCCCCCC(=O)OC(COC(=O)CCCCCCCCCCCCCCC)COP(=O)([O-])OCC[N+](C)(C)C [L-α-Phosphatidylcholine] | 0.136 (inactive)
30 | C[C@@H]1CCCCCCCCCCCCC(=O)C1 [Muscone] | -0.148 (inactive)
31 | COc1cc(/C=C/C(=O)CC(=O)/C=C/c2ccc(O)c(OC)c2)ccc1O [Curcumin] | 0.315 (inactive)
32 | Cc1nc(C)c(C)nc1C [Tetramethylpyrazine] | 0.202 (inactive)
33 | O=c1c2ccccc2nc2n1CCc1c-2[nH]c2ccccc12 [Rutaecarpine] | -0.128 (inactive)
34 | CC(C)CCC[C@@H](C)[C@H]1CC[C@H]2[C@@H]3CC[C@H]4CC(=O)CC[C@]4(C)[C@H]3CC[C@]12C [5alpha-Cholestan-3-one] | -0.0937 (inactive)
35 | C[C@]12CC[C@@H]3c4ccc(O)cc4CC[C@H]3[C@@H]1C[C@@H](O)[C@@H]2O [Estriol] | 0.0233 (inactive)
36 | CC(C)=CCC[C@](C)(O[C@@H]1O[C@H](CO)[C@@H](O)[C@H](O)[C@H]1O)[C@H]1CC[C@]2(C)[C@@H]1[C@H](O)C[C@@H]1[C@@]3(C)CC[C@H](O)C(C)(C)[C@@H]3[C@@H](O[C@@H]3O[C@H](CO)[C@@H](O)[C@H](O)[C@H]3O[C@@H]3OC[C@@H](O)[C@H](O)[C@H]3O)C[C@]12C [Notoginsenoside R1] | -0.0107 (inactive)
37 | C=C1C[C@]23C[C@@]1(O)CC[C@H]2[C@@]12C=C[C@H](O)[C@@](C)(C(=O)O1)[C@H]2[C@@H]3C(=O)O [Gibberellic acid] | 0.0962 (inactive)

Reference: the supplement of paper PMC11634586
